Results from PubChem BioAssay AID1159580 (chemical genetic matrix, 2015).
Values joined by “and” are separate entries in the source; they are usually repeats but may differ in a detail not shown here. Equal entries are not always repeated. In all, about 5,500 compounds went through this assay and about 2,000 (36%) were called active. Inconclusive results (about 18%) are left out. Cut-off read from the data, not from the text of the source: active = normalized growth mostly below about 0.91 (no sharp cut-off); inconclusive = no clear call, values can overlap the other calls; inactive = mostly above about 0.92. Some of the results follow.

Test: chemical genetic growth profiling, strain panel (AID 1159580);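 note: tested at 20 µM; growth read once vehicle control cultures reached saturation at 30 °C; 1 = growth at the plate median or of vehicle wells; lower values mean less growth of the strain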
Conditions: S. cerevisiae deletion strains, growth OD

Measured: normalized growth

CC(=O)OCC(=O)[C@@]1(O)CCC2C3CCC4=CC(=O)C=CC4(C)C3[C@@H](O)C[C@@]21C (stereo partly drawn)
inactive: locus YAL021C, strain ccr4, hits give low values 1 | locus YAL026C, strain drs2, hits give low values 1 | locus YAL030W, strain snc1, hits give low values 0.997 | locus YBL061C, strain skt5, hits give low values 0.996 | locus YBR009C, strain hhf1, hits give low values 1.01 | locus YBR021W, strain FUR4, hits give low values 1.02 | locus YBR023C, strain chs3, hits give low values 0.994 | locus YBR171W, strain sec66, hits give low values 0.973 | locus YBR229C, strain ROT2, hits give low values 1.01 | locus YBR231C, strain swc5, hits give low values 0.978 | locus YBR279W, strain paf1, hits give low values 0.993 | locus YCL011C, strain gbp2, hits give low values 0.996 | locus YCL016C, strain dcc1, hits give low values 1.01 | locus YCL029C, strain bik1, hits give low values 1.02 | locus YCL061C, strain MRC1, hits give low values 0.997 | locus YCL069W, strain vba3, hits give low values 1 | locus YCR088W, strain abp1, hits give low values 0.998 | locus YDL005C, strain med2, hits give low values 0.992 | locus YDL035C, strain GPR1, hits give low values 1.02 | locus YDL040C, strain nat1, hits give low values 1 | locus YDL074C, strain BRE1, hits give low values 1.02 | locus YDL101C, strain DUN1, hits give low values 1 | locus YDL134C, strain PPH21, hits give low values 1.01 | locus YDL185W, strain tfp1, hits give low values 1.02 | locus YDL192W, strain arf1, hits give low values 1.02 | locus YDR001C, strain nth1, hits give low values 1 | locus YDR069C, strain doa4, hits give low values 0.99 | locus YDR101C, strain arx1, hits give low values 1.02 | locus YDR137W, strain rgp1, hits give low values 0.978 | locus YDR150W, strain NUM1, hits give low values 1 | locus YDR159W, strain sac3, hits give low values 1 | locus YDR162C, strain NBP2, hits give low values 1.01 | locus YDR195W, strain ref2 0.984 | locus YDR297W, strain sur2, hits give low values 0.992 | locus YDR318W, strain mcm21, hits give low values 1.03 | locus YDR334W, strain swr1, hits give low values 1 | locus YDR335W, strain msn5, hits give low values 1 | locus YDR388W, hits give low values 1.02 | locus YDR392W, strain spt3, hits give low values 1.02 | locus YDR502C, strain sam2, hits give low values 1.01 | locus YEL003W, strain gim4, hits give low values 0.998 | locus YEL037C, strain rad23, hits give low values 1 | locus YEL061C, strain CIN8 (second series), hits give low values 0.98 | locus YEL061C, strain CIN8, hits give low values 1 | locus YER015W, strain faa2, hits give low values 0.996 | locus YER016W, strain bim1, hits give low values 1.01 | locus YER110C, hits give low values 1.01 | locus YER111C, strain swi4, hits give low values 0.996 | locus YER155C, strain BEM2 (second series), hits give low values 0.978 | locus YER155C, strain BEM2, hits give low values 1 | locus YER167W, strain BCK2, hits give low values 1.01 | locus YFR010W, strain ubp6, hits give low values 0.993 | locus YGL078C, strain dbp3, hits give low values 1.01 | locus YGL086W, strain mad1, hits give low values 1 | locus YGL167C, strain pmr1, hits give low values 0.999 | locus YGL173C, strain kem1, hits give low values 0.992 | locus YGL227W, strain vid30, hits give low values 1 | locus YGL240W, strain doc1, hits give low values 0.972 | locus YGL248W, strain PDE1, hits give low values 1.01 | locus YGL253W, strain hxk2, hits give low values 1.01 | locus YGR135W, strain pre9, hits give low values 1.02 | locus YGR252W, strain gcn5, hits give low values 1.05 | locus YHR013C, strain ard1, hits give low values 0.978 | locus YHR027C, strain rpn1, hits give low values 1 | locus YHR030C, strain SLT2, hits give low values 1 and 0.977 | locus YHR079C, strain IRE1 (second series), hits give low values 1.02 | locus YHR079C, strain IRE1, hits give low values 0.964 | locus YHR094C, strain hxt1, hits give low values 1.01 | locus YHR129C, strain ARP1, hits give low values 1 | locus YHR142W, strain chs7, hits give low values 0.989 | locus YHR200W, strain rpn10, hits give low values 1.01 | locus YIL066C, strain RNR3, hits give low values 1.01 | locus YIL073C, strain SPO22, hits give low values 1.03 | locus YIL125W, strain kgd1, hits give low values 1.01 | locus YIR030C, strain dcg1, hits give low values 1.02 | locus YJL092W, strain hpr5, hits give low values 0.995 | locus YJL095W, strain BCK1 (second series), hits give low values 0.995 | locus YJL095W, strain BCK1, hits give low values 1.03 and 0.993 | locus YJL115W, strain asf1, hits give low values 0.994 | locus YJL129C, strain trk1, hits give low values 0.97 | locus YJL134W, strain LCB3, hits give low values 1.01 | locus YJL154C, strain vps35, hits give low values 0.996 | locus YJL164C, strain tpk1, hits give low values 1.01 | locus YJL166W, strain qcr8, hits give low values 0.951 | locus YJL168C, strain set2, hits give low values 1.02 | locus YJL187C, strain SWE1 (second series), hits give low values 1.01 | locus YJR043C, strain POL32, hits give low values 1.01 | locus YJR066W, strain TOR1, hits give low values 0.935
